Measurements from the supplement of paper PMC3545927.
The list shows a part of the results. The true hit rate is not given.

Biological target: furin, P09958
Experiment: furin cleavage Z-score vs untreated control; higher = more cleavage, active = 3.5 or more, inactive = 1 or less, 8 variable residues between constant flanks
Summary of the method: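 Sequencing of released DNA, tagged with adapters by PCR, gave read counts used as abundance. That DNA was freed when purified furin cut N-terminally bead-bound 8-mer peptides fused to a cDNA oligonucleotide, in 0.01 ml reactions at 1:10 enzyme:substrate in 50 mM HEPES pH 7.5 with CaCl2 and NaCl, lasting 7.5, 15 or 30 min. The cleavage Z-score was the lowess-adjusted log count versus furin-free reactions, scaled by median absolute deviation.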

Sequence of furin, P09958 (P09958 whole entry): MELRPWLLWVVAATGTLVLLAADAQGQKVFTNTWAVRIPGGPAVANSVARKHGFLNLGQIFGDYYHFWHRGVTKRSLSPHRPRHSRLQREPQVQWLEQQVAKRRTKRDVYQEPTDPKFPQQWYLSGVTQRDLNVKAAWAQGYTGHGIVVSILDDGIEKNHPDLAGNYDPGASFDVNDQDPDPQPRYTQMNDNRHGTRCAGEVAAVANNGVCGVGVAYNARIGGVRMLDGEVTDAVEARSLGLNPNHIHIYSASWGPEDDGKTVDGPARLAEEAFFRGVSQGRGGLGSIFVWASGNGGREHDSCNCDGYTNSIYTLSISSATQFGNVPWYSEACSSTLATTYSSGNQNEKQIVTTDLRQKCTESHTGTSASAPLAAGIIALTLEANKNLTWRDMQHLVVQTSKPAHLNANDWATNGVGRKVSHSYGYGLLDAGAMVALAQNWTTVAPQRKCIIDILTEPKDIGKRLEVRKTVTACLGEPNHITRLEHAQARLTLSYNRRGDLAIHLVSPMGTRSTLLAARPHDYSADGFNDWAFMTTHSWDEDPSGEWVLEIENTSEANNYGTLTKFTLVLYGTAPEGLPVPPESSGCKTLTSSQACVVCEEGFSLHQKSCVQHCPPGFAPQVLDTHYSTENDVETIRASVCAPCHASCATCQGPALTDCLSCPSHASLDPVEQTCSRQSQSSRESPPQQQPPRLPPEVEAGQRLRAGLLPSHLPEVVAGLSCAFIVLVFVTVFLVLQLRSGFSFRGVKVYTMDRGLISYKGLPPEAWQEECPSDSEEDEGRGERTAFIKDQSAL

Sequence	furin cleavage Z-score (7.5 min)	furin cleavage Z-score (15 min)	furin cleavage Z-score (30 min)
CAEVPCHVPSAGNASASA [HC2370]	-0.196 (inactive)	0.881 (inactive)	0.0659 (inactive)
CAVIPTSGDVAGNASASA [HC873]	-1.48 (inactive)	-0.378 (inactive)	1.84
CAYRLWHYPCAGNASASA [HC467]	0.186 (inactive)	0.568 (inactive)	0.0366 (inactive)
CAVVCFSMSYAGNASASA [HC86]	-0.132 (inactive)	1.31	0.28 (inactive)
CADIEVVTSTAGNASASA [HC2284]	-0.624 (inactive)	-0.333 (inactive)	-1.16 (inactive)
CAPRCLVDYPAGNASASA [HC463]	0.288 (inactive)	-0.558 (inactive)	-0.868 (inactive)
CAMEECSQDLAGNASASA [HC1751]	-0.0304 (inactive)	-0.261 (inactive)	0.894 (inactive)
CASTPCSAHFAGNASASA [HC2567]	1.04	-0.481 (inactive)	1.8
CARVKKEWEEAGNASASA [FS-1871]	-0.778 (inactive)	-0.527 (inactive)	-1.03 (inactive)
CARVVLSGKPAGNASASA [HC1003]	-0.899 (inactive)	-0.703 (inactive)	-0.908 (inactive)
CARVKKSPPEAGNASASA [FS-2196]	3.38	4.49 (active)	5.53 (active)
CAQTRGLLGCAGNASASA [HC678]	0.117 (inactive)	-0.157 (inactive)	-0.705 (inactive)
CASMLTDPSHAGNASASA [HC1247]	0.787 (inactive)	1.14	0.981 (inactive)
CARFKRSAQFAGNASASA [FS-2663]	9.02 (active)	10 (active)	9.39 (active)
CARKKRKAAPAGNASASA [FS-2267]	5.91 (active)	5.87 (active)	5.5 (active)
CARKKRKPEEAGNASASA [FS-3192]	0.523 (inactive)	1.22	1.86
CARKKRMAKYAGNASASA [FS-2966]	5.67 (active)	7.97 (active)	8.42 (active)
CARKKRKIKEAGNASASA [FS-3191]	-0.575 (inactive)	-0.156 (inactive)	2.36
CARKKRLISYAGNASASA [FS-2965]	0.348 (inactive)	3.83 (active)	6.5 (active)
CADFERSRAFAGNASASA [FS-1845]	-0.875 (inactive)	-0.501 (inactive)	-0.616 (inactive)
CARHWTTQGCAGNASASA [HC309]	0.306 (inactive)	-0.845 (inactive)	0.176 (inactive)
CAMEECFQHLAGNASASA [HC26]	0.765 (inactive)	1.72	1.22
CAILAGYGAGAGNASASA [HC1086]	-0.899 (inactive)	-0.697 (inactive)	-0.69 (inactive)
CARKKRSQTYAGNASASA [FS-1958]	8.08 (active)	10.2 (active)	9.02 (active)
CARKKRSEYYAGNASASA [FS-1957]	5.84 (active)	8.3 (active)	8.52 (active)
CARKSRSPHNAGNASASA [FS-3224]	7.07 (active)	8.27 (active)	8.28 (active)
CARKSRSKSKAGNASASA [FS-3195]	1.71	0.576 (inactive)	0.352 (inactive)
CARKKRQVPYAGNASASA [FS-2269]	7.32 (active)	7.2 (active)	5.84 (active)
CARKSRPNASAGNASASA [FS-2981]	0.905 (inactive)	-0.37 (inactive)	-0.749 (inactive)
